Whole data set: some 33,000 sequences, median “E-score (-0.5 to 0.5)” near -0.0014, cut for the highest 2% near 0.25. The full list was thinned out, with the highest values kept by preference.

The target in this test is T1, Cad1 (UniProt P24813).
T1 sequence: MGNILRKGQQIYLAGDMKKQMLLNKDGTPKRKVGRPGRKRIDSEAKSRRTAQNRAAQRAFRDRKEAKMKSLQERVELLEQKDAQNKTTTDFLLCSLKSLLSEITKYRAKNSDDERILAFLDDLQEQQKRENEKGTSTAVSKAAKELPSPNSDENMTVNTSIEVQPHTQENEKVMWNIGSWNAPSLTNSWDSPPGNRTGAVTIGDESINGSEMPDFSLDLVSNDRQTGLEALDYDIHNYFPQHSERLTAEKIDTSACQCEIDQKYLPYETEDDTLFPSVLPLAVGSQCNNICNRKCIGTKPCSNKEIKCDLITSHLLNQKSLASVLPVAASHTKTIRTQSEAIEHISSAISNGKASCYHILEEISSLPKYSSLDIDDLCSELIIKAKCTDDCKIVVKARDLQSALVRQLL
The test is described as follows: PBM E-score (8-mer binding enrichment) (E-score (-0.5 to 0.5)); higher = stronger / more preferred TF binding. Conditions: protein concentration: 100 nM; construct: GST-full length. The method, boiled down: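 Full-length yeast transcription factors or their DNA-binding domains, GST-tagged and expressed with PURExpress, were applied at about 100-200 nM to universal all-10-mer Agilent arrays. These arrays had been made double-stranded by primer extension on fresh or once-stripped slides. Detection used fluorescent anti-GST, normalisation used masliner, and E-scores for ungapped eight-base words pooled with reverse complements came from the Universal PBM Analysis Suite.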
For the sequence AATTTATA, the “PBM E-score” value was 0.241.
Consider ATCAACCC, for which the “PBM E-score” value worked out at 0.0896.
To AGAATTCA belongs 0.126; to ACCAATAG, -0.201.
The value for ACAACCAC was 0.056; that for AGATACAG was 0.0445.
To CATAGTAA belongs 0.141; to GGTAATCA, 0.203; to GATACTGA, 0.14.
With ACAGCCAA, the “PBM E-score” value worked out at 0.0312.
As for ATATTTGC, the “PBM E-score” value was 0.306.
The value for TCCTCACA was -0.115.
To AAATGATT belongs 0.261; to GCGAGGCC, -0.113.
As to ATAGTAAA, the “PBM E-score” value is 0.225.
The value for ACGCAGGG was -0.155.
To CTTAACTA belongs 0.283.
As to ATGGACCC, the “PBM E-score” value was -0.0809.
For ATATTACC, the “PBM E-score” value is 0.28.
In the case of GCTATTAC, the “PBM E-score” value was found to be 0.098.
The value for CATTTTAC was 0.198; that for AATTTATG was 0.229.
To AGTAGATA belongs 0.282; to AATCGCGT, 0.107.
In the case of CAATTTTA, the “PBM E-score” value was 0.27.
To GATGATTA belongs 0.126.
The value for AGCGAAAT was -0.184; that for CTTCCGCA was 0.0248.
The value for AGCGGGCC was -0.0503; that for ATTAATGA was 0.306.
Take CCAAATGC: the “PBM E-score” value came out at -0.0453.
The value for CATTCAGG was -0.0709.
With CCCCGCCC, the “PBM E-score” value is 0.114.
With AGCGATGG, the “PBM E-score” value was -0.0366.
The value for AGCGCTTC was 0.122.
To ATCAGCAA belongs 0.122.
Take ATTTGATG: the “PBM E-score” value was found to be 0.148.
To ATAAATTG belongs 0.253.
Turning to CCTGTGCC, the “PBM E-score” value came out at -0.136.
To GCGTAATA belongs 0.142; to GATATTCC, 0.0127.
Turning to GTAAGCAA, the “PBM E-score” value was found to be 0.345.
To AAATTTTC belongs 0.0644.
The value for CAAACCGG was -0.0831.
The value for CTAATCAG was 0.227; that for AAACTTAT was 0.256; that for CTAGCTTC was 0.0393.
As for ACTCGCGC, the “PBM E-score” value was 0.0881.
The value for ATGAGGAC was -0.0183.
The value for GGATCGAA was 0.045; that for AGTGCGAG was -0.0178; that for ATTAACAA was 0.201.
The value for GGAGCGTA was 0.0102.
As to ATAGACCG, the “PBM E-score” value is -0.0498.
The value for AGTGGTAC was -0.103; that for CTAGTTGC was 0.0214; that for GCTACTAA was 0.0213.
To AATATTCG belongs 0.273; to ATGTAACG, 0.257.
To CCATATTA belongs 0.148; to AAATCGGA, 0.171; to GAATCCAA, -0.0184.
Take CTACCTAA: the “PBM E-score” value is 0.0375.
The value for CAGTGGAA was -0.0557.
The value for ATAACTAA was 0.146.
To ACACCAAG belongs -0.0199.
For CGACTAAG, the “PBM E-score” value amounted to -0.00537.
The value for CATTAATA was 0.297; that for AGTTTGGC was 0.109.
For AATCGTGC, the “PBM E-score” value was determined as 0.276.
To CGATCGGA belongs 0.0447.
As to CATCGCTC, the “PBM E-score” value was -0.187.
To GATTAATC belongs 0.355.
To CACGTTTC belongs -0.176; to ACATTATG, 0.0893.
The value for ATCTCGCG was 0.256; that for CCTAGCAC was -0.199; that for AGGGTTGA was -0.0586.
Consider CACTAAAA, for which the “PBM E-score” value turned out to be 0.19.
The value for GATTTCAA was 0.013; that for CCTTACGA was 0.00401; that for AACCAGTT was 0.27.
In the case of CAGGGCTC, the “PBM E-score” value was -0.158.
To CCGCGCCG belongs 0.174.
To AAAATTAA belongs 0.209; to AGATCCCT, -0.312.
The value for ACGAACAA was 0.184; that for CTAGCTAA was -0.0595; that for CGAACGCC was -0.0886.
Consider ATATTTAC, for which the “PBM E-score” value is 0.228.
As for AATCGGAT, the “PBM E-score” value amounted to 0.283.
The value for AGCTCGCC was -0.0374.
The value for ATAACGAC was 0.189; that for GGCTCCAC was -0.182.
To AACGCGAA belongs 0.298; to CTATATAA, 0.0617; to AACGCGAG, 0.115.
Take AGGGTTAG: the “PBM E-score” value worked out at -0.153.
For AGTGGCGG, the “PBM E-score” value was -0.014.
In the case of CGTGATCA, the “PBM E-score” value was found to be 0.123.
The value for ATACATAC was -0.195; that for CTAATCTA was 0.0215; that for ATATGATA was 0.285.
To AATAAATA belongs 0.313; to ATATCGCA, -0.0511.
To GCAATTGC belongs 0.33.
Turning to CATATTGC, the “PBM E-score” value is -0.116.
To ATTCATCA belongs 0.132.
For ATCGCGAG, the “PBM E-score” value is 0.264.
The value for GCCCCAGA was -0.158; that for ACCACGGA was -0.141.

The values above are taken from the supplement of paper PMC3334620.
